Tg IFNy HTS: T. gondii growth inhibition with IFN-gamma, primary screen, cell-based. Toxoplasma gondii growth in IFN-gamma-treated host cells; stronger effect = lower value. activity change, negative = inhibition, % (no concentration beside the values). actives 3.8% (n = 69,000); in the data active = activity change below about -70%, passing the limit was not always enough;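 also: host cells are HeLa cells infected with Toxoplasma gondii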
Starred values were filed as active, the others as inactive; i = inactive. This is one part of a sample in which hits are shown more often than they occur.

SMILES	Tg IFNy HTS
CCOc1ccc(CNC(=O)Cn2ncc3c(N4CCCC4)ncnc32)cc1OCC	-4.2
CCc1nc(N)sc1C(=O)N1CCC2(CCOCC2)CC1	2.8
O=C(Sc1ccc(Cl)cc1)c1cccnc1Oc1ccccc1	-102.4*
CO[C@H]1CCN(C(=O)C2CC=CC2)[C@H]1Cc1ccncc1	-4.6
Cc1ccc(C)c(NC(=O)C(=O)NCCc2csc(-c3ccc(F)cc3)n2)c1	-68.8
COCC1CN(C(=O)Cc2ccsc2)Cc2ccnn2C1 (centres undefined)	7.8
Cc1oc(-c2ccccc2Cl)cc1C(=O)N1CCCCC1CO (centres undefined)	-44.9
CCn1c2ccc(F)cc2c2nc(C)sc21	42.9
Cn1ncc2c(N3CCN4C(=O)CNC(=O)C4C3)nc(C(C)(C)C)nc21 (centres undefined)	-2.2
O=C(O)c1ccc(COCc2ccc(C(=O)O)o2)o1	-13.5
CCN(CC)c1ncc2c(NCc3ccccc3)nc(SCc3ccccc3)nc2n1	-109.9*
CCn1c(NC(=O)CCn2nc(C)c(Cl)c2C)nc2ccccc21	-12.7
Cc1cccc(CN(Cc2ccccc2)C(=O)c2ccc3nc(C(F)(F)F)[nH]c3c2)n1	4.8
O=C(Nc1cccc2ccccc12)N1CCOCC1	180.6
CCCCC(=O)Nc1cc2nc(CCCC)n(Cc3ccccc3Cl)c2nc1C	-57.4
NC(=O)CN1CC=C(CN2CCN(C(=O)c3cccs3)CC2)CC1	-44.4
Cc1nonc1CN(C)Cc1cccc(-c2ccc(F)cc2)c1	-31.3
CCn1c(C2CCN(CCC(C)c3ccc(C)o3)CC2)n[nH]c1=O (centres undefined)	-52.3
COc1cc(C(=O)Nc2cc(C)nn2Cc2cccnc2)nc(OC)n1	42.6
CCc1ccccc1S(=O)(=O)N1CCC2(CC1)Nc1cc(OC)ccc1-n1cccc12	-0.3
Cn1c(-c2ccccc2)cnc1NC(=O)c1cccn(CC(=O)N2CCCC2)c1=O	18.7
Cc1cc(C)n(Cc2nc(-c3ccc(NC(=O)c4ccc(C)c(F)c4)cc3)oc2C)n1	16.8
CC(=O)Nc1ccc(Cl)c(C(=O)N2CCN(c3cc(C)ccn3)CC2)c1	8.2
CN(c1ccccc1)c1ccc2ccc(C(=O)CCN3CCOCC3)cn12	237.8
CCC[N+]12C3C[C@H](C4C(O)[C@]5(C[C@@H]41)c1ccccc1N(C)[C@@H]35)[C@H](CC)[C@H]2O (some centres undefined)	14.7
SMILES	Tg IFNy HTS
COc1ccc(C)cc1S(=O)(=O)NCCc1csc(-c2cccc(F)c2)n1	17.6
Cc1nc(C)c(Oc2ccc(Cl)cc2Cl)c(Sc2cccc(C(F)(F)F)c2)n1	-107.1*
O=C(O)c1cnc(N2CC[C@@H](N3CCCCCC3)[C@H](O)C2)c(Cl)c1	3.0
CCOc1cc2ncc(C#N)c(Nc3ccc(F)c(Cl)c3)c2cc1NC(=O)/C=C/CN(C)C	-76.8*
O=C(CCC1CCCC1)N1CCc2c([nH]c3ccccc23)C1c1ccc(Cl)cc1 (centres undefined)	-106.3*
Cn1cccc1C(=O)N1CC[C@H]2[C@@H]1CCN2S(C)(=O)=O	-40.7
O=C(Nc1ccc(Cl)cc1)OC1CN(C(c2ccccc2)c2ccccc2)C1	-59.0
CC(Cc1ccc2c(c1)OCO2)CN1CC2C[C@@H](O)CN2C[C@H]1C (some centres undefined)	-86.2*
OC(CN1CCNCC1)Cn1ccc2ccccc21 (centres undefined)	22.5
COc1cccc(CC(=O)N2CCC(C(=O)NCCc3csc(-c4ccccc4)n3)CC2)c1	12.8
CN(C)C/C=C/C(=O)Nc1cc2c(Nc3ccc(F)c(Cl)c3)ncnc2cc1O[C@H]1CCOC1	-75.2*
CN(Cc1ccc(-c2nc(-c3cccnc3)cc(=O)[nH]2)cc1)CC1COCCO1 (centres undefined)	-8.8
O=C(c1cc(C(F)(F)F)cc(C(F)(F)F)c1)N1CC=CCC1	21.6
CCS(=O)(=O)N1CCc2cc(OC)c(OC)cc2C1c1ccc(OC)c(OC)c1 (centres undefined)	36.4
Cc1ccn2c(C(=O)N3CCC4(CCOCC4)CC3)c(C)nc2c1	-6.8
O=C(CN1C(=O)c2cccc3cccc(c23)C1=O)OCCCc1ccncc1	-73.4*
COc1ccc(OC)c(CNC(=O)Cn2ncc3c(N4CCOCC4)ncnc32)c1	52.9
O=C(CN1C(=O)CSc2cccn2-c2ccccc21)NCCc1c[nH]c2ccccc12	114.5
O=C(C1CCCCC1)N1CCc2c([nH]c3ccccc23)C1c1ccc(F)cc1 (centres undefined)	-75.3*
COc1cccc(NC(=O)c2ccc3c(c2)[nH]c(=O)n3C2CCCCC2)c1	-82.9*
Cc1cccc(C)c1NC(=O)CN1CCC(Nc2nc3c(c(=O)[nH]2)CCCC3)CC1	-12.8
C[C@H]1CN([C@@H](C)CO)C(=O)Cc2cc(NC(=O)C3CCCCC3)ccc2O[C@H]1CN(C)Cc1ccc(Cl)c(Cl)c1	-53.8
CCCN(Cc1ccc(OC)cc1)C(=O)c1cnc(OC)nc1	-8.2
COCc1cc(CNC(=O)c2cc(NC(C)=O)ccc2Cl)[nH]n1	-2.5
CC(C)c1cc(NCc2cccnc2Oc2ccc(F)cc2F)ncn1	-33.1
SMILES	Tg IFNy HTS
COc1cccc(C(=O)NCCc2sc(-c3ccc(OC)c(OC)c3)nc2C)c1	i
CN1CCN(CCOc2cc(OC3CCOCC3)c3c(Nc4c(Cl)ccc5c4OCO5)ncnc3c2)CC1	15.9
CC(C)Nc1ncnc2c1CCN(c1cc(C(F)(F)F)ncn1)CC2	-41.1
COc1cc(OC)cc(C(=O)N2CSC[C@@H]2C(=O)NCCc2csc(-c3ccccc3)n2)c1	-60.0
CC(C)=CC(=O)NCC1CCN(Cc2cc(C)ccc2C)C1 (centres undefined)	9.2
COc1ccc(C(=O)NCCc2csc(-c3cccc(F)c3)n2)cc1OC	31.7
Cn1cc(-c2nnn3c2COC(CNCc2ccc(F)cc2)C3)cn1 (centres undefined)	-9.5
CC(=O)N1CCOCC12CCN(Cc1csc(C)n1)CC2	2.2
COc1ccc(NC(=O)Cn2ncc3c(N4CCN(c5ccccn5)CC4)ncnc32)cc1	313.4
COc1cc2ncnc(Nc3cccc(O)c3)c2cc1OC	-25.3
Cc1ccc(C(=O)CSc2ncn(-c3ccccc3)n2)cc1	12.1
COc1ccc(-c2csc(-n3nc(C(F)(F)F)cc3-c3ccc(Br)cc3)n2)cc1	36.9
C=CCn1c(Cc2ccc(OC)cc2)nnc1SCC(=O)NC1=NCCS1	-14.0
CC(C)CNC(=O)C1=NOC2(CCN(C(=O)c3ccccn3)C2)C1 (centres undefined)	-0.2
Cc1ccc(-c2cn[nH]c2C2CCCN(C(=O)c3ccc[nH]3)C2)cc1 (centres undefined)	-91.9*
COc1ccccc1N1CCN(CCCCNC(=O)c2ccc(-c3ccc(C(C)=O)cc3)cc2)CC1	7.2
N#Cc1cccc(CN2CCC3(CC2)N=C(C2CC2)NO3)c1	104.7
C[C@H]1O[C@@H](n2cc(F)c(=O)[nH]c2=O)[C@H](O)[C@@H]1O	-91.3*
COc1ccc(-c2nc(Cn3ccn4nc(-c5ccc6c(c5)OCO6)cc4c3=O)c(C)o2)cc1	-18.9
O=C1COC2(CCN(C(=O)Cc3ccsc3)CC2)CN1	2.9
Cc1sc(-c2nc(C(C)C)cs2)cc1S(=O)(=O)N1CCC(C)CC1	-89.2*
CC(C)Cc1ncc2c(n1)CN(C(=O)c1sccc1Cl)C2	0.9
CC(=O)c1cccc(NC(=S)Nc2ccc(F)cc2)c1	26.9
CSc1ccc(-c2noc(-c3c(O)c4ccccc4n(C)c3=O)n2)cc1	76.7
COc1ccc(Cl)cc1C(=O)NCCc1csc(-c2cccc(F)c2)n1	-90.1*
Cn1cc(CN(CCO)C(=O)c2cccc(-c3cccc(F)c3)c2)cn1	-29.6
CC(NCC(=O)NCc1ccccc1F)c1ccc(S(C)(=O)=O)cc1 (centres undefined)	0.4
COc1ccc(S(=O)(=O)Nc2ccc3c(c2)C(=O)N([C@@H](C)CO)C[C@H](C)[C@@H](CN(C)Cc2ccc(C(F)(F)F)cc2)OCCCC[C@@H](C)O3)cc1	-86.1*

Assay outcomes: PubChem BioAssay, Broad Institute
